Test results published in the supplement of paper PMC10933113.
Counter-ions that a name gives are not always drawn. ± gives the uncertainty stated by the source.

test system: THP-1; assay: CD54 surface expression induction over DMSO control (% over DMSO); higher = stronger dendritic cell activation; conditions: exposure time: 24 h
Description: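 hCLAT-like CD54 and CD86 surface expression on THP1 cells after 24 h exposure at a single concentration (highest non-cytotoxic concentration, or 100-200 µM if not cytotoxic). Flow cytometry (iQue) was run on 5,000 live cells.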

| SMILES | CD54 surface expression induction |
| --- | --- |
| Nc1ccc2ccccc2c1 [2-Naphthylamine] (100 µM) | 10.3 ± 0.75 |
| C[C@@H]1O[C@@H](O[C@H]2C[C@@H](O)[C@]3(CO)[C@H]4[C@H](O)C[C@]5(C)[C@@H](C6=CC(=O)OC6)CC[C@]5(O)[C@@H]4CC[C@]3(O)C2)[C@H](O)[C@H](O)[C@H]1O [Ouabain] (10 µM) | 21.9 ± 10 |
| [Cl][Cd][Cl] [Cadmium II chloride] (200 µM) | 50.2 ± 4.8 |
| CN(C)S(=O)(=O)N(SC(F)(Cl)Cl)c1ccccc1 [Dichlofluanid] (10 µM) | 35.6 ± 3.1 |
| CCOCN(C(=O)CCl)c1c(C)cccc1CC [Acetochlor] (10 µM) | 104 ± 21 |
| O=C(CCl)c1ccccc1 [2-Chloroacetophenone] (100 µM) | 24.1 ± 11 |
| CC(COc1ccc(Oc2ccccc2)cc1)Oc1ccccn1 (stereo not given) [Pyriproxyfen] (200 µM) | -4.39 ± 4.3 |
| O=[N+]([O-])c1cc([N+](=O)[O-])c2ccccc2c1 [1,3-Dinitronaphthalene] (200 µM) | 3.83 ± 2.5 |
| O=C1C=CC(=O)c2ccccc21 (10 µM) | 239 ± 45 |
| CC(C)CC(C)Nc1ccc(Nc2ccccc2)cc1 (stereo not given) [N-(1,3-Dimethylbutyl)-N'-phenyl-p-phenylenediamine] (10 µM) | 6.74 ± 24 |
| Cc1ccc(N=C=O)cc1N=C=O [Toluene-2,4-diisocyanate] (100 µM) | -17 ± 4.1 |
| CCCOC/C(=N\c1ccc(Cl)cc1C(F)(F)F)n1ccnc1 [Triflumizole] (10 µM) | -3.38 ± 6.6 |
| Nc1ccc(-c2ccccc2)cc1 [4-Biphenylamine hydrochloride] (100 µM) | -0.07 ± 4.1 |
| C=CC(=O)OCC(COC(=O)C=C)(COC(=O)C=C)COC(=O)C=C [Pentaerythritol tetraacrylate] (10 µM) | 1.03 ± 1.9 |
| c1ccc(Nc2ccc(Nc3ccccc3)cc2)cc1 [N,N'-Diphenyl-p-phenylenediamine] (200 µM) | -11.2 ± 11 |
| Nc1ccc(Cl)cc1Cl [2,4-Dichloroaniline] (200 µM) | -7.56 ± 1.5 |
| COc1ccc(O)c(C(C)(C)C)c1 [2-tert-Butyl-4-methoxyphenol] (200 µM) | 0.6 ± 0.57 |
| CC(C)OC(=S)S [Proxan-sodium] (10 µM) | -6.19 ± 3 |
| OCc1ccco1 [Furfuryl alcohol] (201 µM) | 0.62 ± 1.6 |
| COc1ccccc1N [2-Methoxyaniline hydrochloride] (100 µM) | 2.44 ± 0.25 |

| SMILES | CD54 surface expression induction |
| --- | --- |
| O=C1OC(CCN2CCCCC2)OC1(c1ccccc1)c1ccccc1 (stereo not given) [Pipoxolan hydrochloride] (100 µM) | 78.1 ± 22 |
| CN1C[C@H](C(=O)N[C@]2(C)O[C@@]3(O)[C@@H]4CCCN4C(=O)[C@H](Cc4ccccc4)N3C2=O)C=C2c3cccc4[nH]cc(c34)C[C@H]21 [Ergotamine D-tartrate*] (79 µM) | 228 ± 28 |
| c1ccc2sc(SNC3CCCCC3)nc2c1 [N-Cyclohexyl-2-benzothiazolesulfenamide] (100 µM) | -15.5 ± 5.8 |
| O=C(CCl)CCl [1,3-Dichloropropanone] (200 µM) | -1.2 ± 0.3 |
| CCCCOCN(C(=O)CCl)c1c(CC)cccc1CC [Butachlor] (10 µM) | -3.73 ± 3.2 |
| S=C=NCc1ccccc1 (10 µM) | 10.5 ± 7.8 |
| COP(=S)(OC)Oc1ccc(SC)c(C)c1 [Fenthion] (100 µM) | -7.55 ± 5.7 |
| COP(=S)(OC)Oc1nc(Cl)c(Cl)cc1Cl [Chlorpyrifos-methyl] (200 µM) | 20.5 ± 8.1 |
| Cc1ccc2c(c1N)C(=O)c1ccccc1C2=O [1-Amino-2-methylanthraquinone] (100 µM) | 131 ± 21 |
| Nc1ccc(Cl)cc1N [4-Chloro-1,2-diaminobenzene*] (200 µM) | 233 ± 36 |
| N#CCC#N [Propanedinitrile] (199 µM) | -2.75 ± 3 |
| N#C/C=C/C#N [Fumaronitrile] (10 µM) | -10.2 ± 27 |
| O=[N+]([O-])c1cc(C(F)(F)F)c(Cl)c([N+](=O)[O-])c1Cl [2,4-Dichloro-1,3-dinitro-5-(trifluoromethyl)benzene] (10 µM) | 4.56 ± 5.6 |
| Nc1ccc(N)cc1 [1,4-Benzenediamine] (10 µM) | 30.8 |
| C[C@]12CC[C@H](O)C[C@H]1CC[C@@H]1[C@@H]2C[C@@H](O)[C@]2(C)[C@@H](C3=CC(=O)OC3)CC[C@]12O [Digoxigenin] (10 µM) | 27.6 ± 4.9 |
| [CH3][Hg][Cl] [Methyl mercuric (II) chloride] (10 µM) | 36.6 ± 5.5 |
| c1ccc2c(c1)OCC(C1=NCCN1)O2 (stereo not given) [Idazoxan] (10 µM) | -6.12 ± 5.1 |
| [OH-].c1cc[c]([Sn+]([c]2ccccc2)[c]2ccccc2)cc1 [Triphenyltin hydroxide] (10 µM) | 54.7 ± 30 |
| CN(C)c1ccc(N)cc1 [N,N-Dimethyl-p-phenylenediamine] (100 µM) | 30.8 ± 7.3 |
| c1cc(OCC2CO2)cc(OCC2CO2)c1 (stereo not given) [Diglycidyl resorcinol ether (DGRE)] (10 µM) | -3.16 ± 4.6 |
